Laboratory results reported in PubChem BioAssay (NCATS).
“And” between values parts separate entries of the source, which are not always exact repeats. Equal entries are not always repeated. Results filed as inconclusive are left out. Entries that show only a call come without a potency. A number with no mark means an inactive call. The source made the active and inactive calls. Calls follow the shape of the dose curve; as a rule, active = well fitted curve in the direction sought with a large enough effect; inconclusive = small, poorly fitted or top-dose-only effect, or another doubt; inactive = no such curve, though single readings can be large; an effect the other way counts as inactive or inconclusive.

Assays:
[1] = Viability qHTS for spleen associated tyrosine kinase inhibitor (SYKi) naive MV4-11 cells (AID 1963823); also: nearly all actives have a fitted effect of over 40% in size
How it was run: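 Cells: MV4-11, SYK inhibitor naive, 500 per well. Treatment: library compounds, 72 hr, 37 C, 5% CO2. Read-out: CellTiter-Glo luminescence after 10 min RT.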

[2] = Viability qHTS for spleen associated tyrosine kinase inhibitor (SYKi) drug resistant MV4-11 cells (AID 1963824); also: nearly all actives have a fitted effect of over 35% in size
How it was run: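 SYK inhibitor-resistant MV4-11 AML cells, 500 per well, added to predispensed compounds and incubated 72 hr at 37 C, 5% CO2. Viability measured by CellTiter-Glo luminescence after 10 min at room temperature.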

[3] = Quantitative highthroughput screen to assess conditional lethalithy of NOMO1 cells grown in RPMI1640 with untreated serum (RPMI+s) (AID 1963876); also: nearly all actives have a fitted effect of over 35% in size
How it was run: (§1)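 Each medium arm—HPLM with 10% dialyzed FBS, or RPMI1640 with 5 mM glucose and 10% untreated or dialyzed FBS—was screened against an 11-point, 3-fold compound titration for 48 h at 37 °C, with CellTiter-Glo luminescence as endpoint.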

[4] = Quantitative highthroughput screen to assess conditional lethalithy of NOMO1 cells grown in RPMI1640 with dialyzed fetal bovine serum (RPMI+ds) (AID 1963877); also: nearly all actives have a fitted effect of over 30% in size; as to Viability: series mostly up to about 46 µM
How it was run: as §1

[5] = Quantitative highthroughput screen to assess conditional lethalithy of P12 Ichikawa cells grown in Human Plasma-Like Medium with dialyzed fetal bovine serum (HPLM+ds) (AID 1963879); conditions: Potency: viability; also: nearly all actives have a fitted effect of over 35% in size; as to Viability: series mostly up to about 46 µM
How it was run: as §1

[6] = Quantitative highthroughput screen to assess conditional lethalithy of P12 Ichikawa cells grown in RPMI1640 with dialyzed fetal bovine serum (RPMI+ds) (AID 1963880); conditions: Potency: P12-Ichikawa viability; also: nearly all actives have a fitted effect of over 35% in size
How it was run: as §1

[7] = Quantitative highthroughput screen to assess conditional lethalithy of P12 Ichikawa cells grown in RPMI1640 with untreated serum (RPMI+s) (AID 1963881); conditions: Potency: viability; also: nearly all actives have a fitted effect of over 35% in size; as to Viability: series mostly up to about 46 µM
How it was run: as §1

[8] = Quantitative highthroughput screen to assess conditional lethalithy of SEM cells grown in Human Plasma-Like Medium with dialyzed fetal bovine serum (HPLM+ds) (AID 1963882); also: nearly all actives have a fitted effect of over 35% in size; as to Viability: series mostly up to about 46 µM
How it was run: as §1

[9] = Quantitative highthroughput screen to assess conditional lethalithy of SEM cells grown in RPMI1640 with unreated serum (RPMI+s) (AID 1963883); also: nearly all actives have a fitted effect of over 35% in size
How it was run: as §1

[10] = Cellular viability qHTS for adrenocortical cancer (ACC) cell line SW-13 (AID 1963989); conditions: SW-13 ACC cells viability, CellTiter-Glo, 48 h; activity (max response): stronger effect = lower value; also: nearly all actives have a fitted effect of over 65% in size;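 as to activity (max response): cells grown in serum-free medium with ITS supplement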
How it was run: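 SW-13 cells in ITS-supplemented serum-free DMEM were plated overnight, then exposed for 48 h at 37C to compound titrations (up to 46 uM final). Viability was read by CellTiter-Glo luminescence; four-parameter logistic fits gave IC50 and efficacy.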

[11] = Cellular viability qHTS for adrenocortical cancer (ACC) cell line NCI-H295R (AID 1963990); also: nearly all actives have a fitted effect of over 60% in size
How it was run: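 Luminescent ATP read-out (CellTiter-Glo, 20 min RT) after 48 h drug exposure of NCI-H295R cells; a titration up to 46 uM final. Data normalized to doxorubicin (100% inhibition) and DMSO (0%); 4-parameter fit gives IC50, max response.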

[12] = Quantitative highthroughput screen to assess conditional lethalithy of NOMO1 cells grown in Human Plasma-Like Medium with dialyzed fetal bovine serum (HPLM+ds) (AID 1963878); also: nearly all actives have a fitted effect of over 35% in size
How it was run: as §1

[13] = Quantitative highthroughput screen to assess conditional lethalithy of SEM cells grown in RPMI1640 with dialyzed fetal bovine serum (RPMI+ds) (AID 1963884); also: nearly all actives have a fitted effect of over 35% in size; as to Viability: series mostly up to about 46 µM
How it was run: as §1
Potency is read from the fitted curve at half-maximal effect.

CC(C)[C@@H](CS(=O)(=O)C(C)C)N1C(=O)[C@@](C)(CC(=O)O)C[C@H](c2cccc(Cl)c2)[C@H]1c1ccc(Cl)cc1
Potency [1]: 18.6 µM (active) | Potency [2]: 14.6 µM (active) and 16.6 µM (active) | Potency [3]: 1.66 µM (active) | Potency [4]: 2.09 µM (active) | Potency [5]: 0.209 µM (active) | Potency [6]: 1.17 µM (active) | Potency [7]: 933 nM (active) | Potency [8]: 4.17 µM (active) | Potency [9]: 295 nM (active)

CNC[C@H](O)c1ccc(O)c(O)c1
Potency [1]: inactive | Potency [2]: inactive | Potency [3]: inactive | Potency [4]: inactive | Potency [5]: inactive | Potency [6]: inactive | Potency [7]: inactive | Potency [8]: inactive | Potency [9]: inactive | activity (max response) [10]: -16.4% and -3.87% | Potency [11]: inactive

CC(C)(C)c1nc2c3cc[nH]c(=O)c3c3cc(F)ccc3c2[nH]1
Potency [1]: 0.411 µM (active) | Potency [2]: 0.651 µM (active) | Potency [3]: 5.9 µM (active) | Potency [4]: 4.69 µM (active) | Potency [12]: 2.09 µM (active) | activity (max response) [10]: -16.1% | Potency [11]: inactive

CC1(C)O[C@H]2CC(=O)OC[C@]23[C@H]2CC[C@@]4(C)[C@H](c5ccoc5)OC(=O)[C@H]5O[C@]54[C@]2(C)C(=O)C[C@@H]13
Potency [1]: inactive | Potency [2]: inactive | Potency [3]: inactive | Potency [4]: inactive | Potency [5]: inactive | Potency [6]: inactive | Potency [7]: inactive | Potency [8]: inactive | Potency [9]: inactive | Potency [13]: inactive | activity (max response) [10]: 7.85% | Potency [11]: inactive

CNC(=O)c1ccc2c(C(=Nc3cccc(CN(C)C)c3)c3ccccc3)c(O)[nH]c2c1
Potency [1]: 2.95 µM (active) | Potency [2]: 5.8 µM (active) and 3.72 µM (active) | Potency [3]: 20.9 µM (active) | Potency [4]: 18.7 µM (active) | Potency [12]: 16.6 µM (active) | Potency [8]: 1.87 µM (active) | Potency [9]: 935 nM (active) | Potency [13]: 1.32 µM (active) | Potency [11]: 22.4 µM (active)

Nc1[nH]c(=O)ncc1F
Potency [1]: inactive | Potency [2]: inactive | Potency [3]: inactive | Potency [4]: inactive | Potency [5]: inactive | Potency [6]: inactive | Potency [7]: inactive | Potency [8]: inactive | Potency [9]: inactive | Potency [13]: inactive | activity (max response) [10]: 6.88% | Potency [11]: inactive

Cc1nc2n(c(=O)c1CCN1CCC(c3noc4cc(F)ccc34)CC1)CCCC2
Potency [1]: inactive | Potency [2]: inactive | Potency [3]: inactive | Potency [4]: inactive | Potency [5]: inactive | Potency [6]: inactive | Potency [7]: inactive | Potency [8]: inactive | Potency [9]: inactive | Potency [13]: inactive | Potency [11]: inactive

O=S(=O)(O)CCSSCCS(=O)(=O)O
Potency [1]: inactive | Potency [2]: inactive | Potency [3]: inactive | Potency [4]: inactive | Potency [5]: inactive | Potency [6]: inactive | Potency [7]: inactive | Potency [8]: inactive | Potency [13]: inactive | activity (max response) [10]: 0.678% | Potency [11]: inactive

Clc1ccccc1C(c1ccccc1)(c1ccccc1)n1ccnc1
Potency [1]: 5.25 µM (active) | Potency [2]: 5.25 µM (active) | Potency [3]: inactive | Potency [4]: inactive | Potency [12]: inactive | Potency [8]: inactive | Potency [10]: 16.4 µM (active) | Potency [11]: 23.1 µM (active)

CC(C)=CC[C@@H](O)C1=CC(=O)c2c(O)ccc(O)c2C1=O
Potency [1]: 5.25 µM (active) | Potency [2]: 2.63 µM (active) | Potency [3]: 1.66 µM (active) | Potency [4]: 2.09 µM (active) | Potency [5]: 9.35 µM (active) | Potency [6]: 13.2 µM (active) | Potency [8]: inactive

NCCCC(N)(C(=O)O)C(F)F (stereo not given)
Potency [1]: inactive | Potency [2]: inactive | Potency [3]: inactive | Potency [4]: inactive | Potency [5]: inactive | Potency [6]: inactive | Potency [7]: inactive | Potency [8]: inactive | Potency [9]: inactive | Potency [13]: inactive | activity (max response) [10]: 1.41% and -0.581% | Potency [11]: inactive

CC(C)c1cc(-c2n[nH]c(=O)n2-c2ccc3c(ccn3C)c2)c(O)cc1O
Potency [1]: 9.2 nM (active) and 9.3 nM (active) | Potency [2]: 11.6 nM (active) and 16.6 nM (active) | Potency [3]: 0.118 µM (active) | Potency [4]: 0.0935 µM (active) | Potency [12]: 0.105 µM (active) | Potency [8]: 0.0743 µM (active) | Potency [9]: 59 nM (active) | Potency [10]: 0.282 µM (active) | Potency [11]: 0.0126 µM (active)

CCCCc1oc2ccc(NS(C)(=O)=O)cc2c1C(=O)c1ccc(OCCCN(CCCC)CCCC)cc1
Potency [1]: 6.68 µM (active) and 2.59 µM (active) and 6.61 µM (active) | Potency [2]: 2.99 µM (active) and 2.91 µM (active) and 6.61 µM (active) | Potency [3]: 1.18 µM (active) | Potency [4]: 2.09 µM (active) | Potency [5]: 8.33 µM (active) | Potency [6]: 9.35 µM (active) | Potency [7]: 8330 nM (active) | Potency [11]: 4.11 µM (active) and 4.47 µM (active)

CC1(C)CCC(c2ccc(Cl)cc2)=C(CN2CCN(c3ccc(C(=O)NS(=O)(=O)c4ccc(N[C@H](CCN5CCOCC5)CSc5ccccc5)c(S(=O)(=O)C(F)(F)F)c4)cc3)CC2)C1
Potency [1]: 116 nM (active) and 332 nM (active) | Potency [2]: 32.6 nM (active) and 118 nM (active) | Potency [3]: 0.662 µM (active) | Potency [4]: 0.264 µM (active) | Potency [5]: 0.118 µM (active) | Potency [6]: 0.264 µM (active) | Potency [7]: 166 nM (active) | Potency [8]: 0.0833 µM (active) | Potency [9]: 52.6 nM (active) | activity (max response) [10]: 11.1%

O=c1cc(CN2CCOCC2)occ1OCCCCCSc1ccnc2cc(C(F)(F)F)ccc12
Potency [1]: 11.8 µM (active) | Potency [2]: 9.34 µM (active) | Potency [3]: inactive | Potency [4]: inactive | Potency [12]: inactive | Potency [8]: inactive | Potency [9]: inactive | Potency [13]: inactive | Potency [10]: 15.8 µM (active)
